“And” between values parts separate entries of the source, which are not always exact repeats. Identical values can stand only once. Inconclusive results are not listed. Some structures have more than one record in an assay (separate samples or runs), and their calls can disagree. The source made the active and inactive calls. Rule for the calls, unless noted: active = hit-call score of the fitted dose curve at least 0.9, where 1 is the maximum; inactive = score below 0.9.
How the values were obtained:
[1] = read-out: Macrophage colony-stimulating factor (MCSF), CSF1 (gene 1435); assay: BSK_LPS_MCSF: BioMAP Diversity Plus: LPS Assay for Macrophage colony-stimulating factor (MCSF) Biomarker Activity (AID 2283083); conditions: primary human HUVEC with PBMC; actives raise or lower the signal
Outline: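 ELISA readout of M-CSF after 24 h compound exposure in a human endothelial/PBMC co-culture. Activity, in either direction, is fitted relative to DMSO vehicle.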

[2] = read-out: Tissue Factor, F3 (gene 2152); assay: BSK_LPS_TissueFactor: BioMAP Diversity Plus: LPS Assay for Tissue Factor Biomarker Activity (AID 2283084); conditions: primary human HUVEC with PBMC; actives raise or lower the signal
Outline: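 ELISA signal for cell-surface Tissue Factor (CD142) was read 24 h after compound dosing of an LPS-stimulated human endothelial–PBMC primary co-culture. Gain or loss of signal was scored relative to DMSO.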

[3] = read-out: Tumor necrosis factor (Homo sapiens) (UniProt P01375); assay: BSK_LPS_TNFa: BioMAP Diversity Plus: LPS Assay for Tumour Necrosis Factor alpha (TNFa) Biomarker Activity (AID 2283085); conditions: primary human HUVEC with PBMC; actives raise or lower the signal
Outline: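 Human umbilical vein endothelial cells co-cultured with PBMC were exposed to test chemical and TNFa measured by ELISA 24 h after dosing. Bidirectional curve fitting was done relative to DMSO as negative control and baseline.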

[4] = read-out: Vascular cell adhesion molecule 1 (VCAM1), VCAM1 (gene 7412); assay: BSK_LPS_VCAM1: BioMAP Diversity Plus: LPS Assay for Vascular cell adhesion molecule 1 (VCAM1) Biomarker Activity (AID 2283086); conditions: primary human HUVEC with PBMC; actives raise or lower the signal
Outline: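 Human umbilical vein endothelial cells co-cultured with peripheral blood mononuclear cells under LPS stimulation were exposed to test chemical for 24 h. VCAM-1 levels were then measured by ELISA, with bidirectional curve fitting relative to DMSO as negative control and baseline.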

[5] = read-out: CD38, CD38 (gene 952); assay: BSK_SAg_CD38: BioMAP Diversity Plus: SAg Assay for CD38 Biomarker Activity (AID 2283087); conditions: primary human HUVEC with PBMC; actives raise or lower the signal
Outline: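 Fluorescence ELISA of cell-surface CD38 served as the read-out, with either increase or decrease fitted against DMSO controls. Cells were a human umbilical vein endothelium plus PBMC co-culture under SEB/TSST-1 stimulation, measured 24 h after dosing.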

[6] = read-out: CD40, CD40 (gene 958); assay: BSK_SAg_CD40: BioMAP Diversity Plus: SAg Assay for CD40 Biomarker Activity (AID 2283088); conditions: primary human HUVEC with PBMC; actives raise or lower the signal
Outline: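 Compounds were dosed onto a human primary endothelial–PBMC co-culture, and after 24 h CD40 was quantified by ELISA using a fluorescence signal. Activity in either direction was fitted relative to DMSO.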

[7] = read-out: CD69, CD69 (gene 969); assay: BSK_SAg_CD69: BioMAP Diversity Plus: SAg Assay for CD69 Biomarker Activity (AID 2283089); conditions: primary human HUVEC with PBMC; actives raise or lower the signal;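 for AC50: cell surface CD69 protein quantified by ELISA with fluorescence detection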
Outline: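 ELISA, fluorescence read-out: CD69 on human umbilical vein endothelial cell + PBMC co-culture, 24 h post-dosing. Gain or loss of signal fitted bidirectionally against DMSO baseline.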

[8] = read-out: Monocyte Chemoattractant Protein-1 (MCP1), CCL2 (gene 6347); assay: BSK_SAg_MCP1: BioMAP Diversity Plus: SAg Assay for Monocyte Chemoattractant Protein-1 (MCP1) Biomarker Activity (AID 2283090); conditions: primary human HUVEC with PBMC; actives raise or lower the signal
Outline: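 MCP-1 levels in the endothelial–PBMC SAg co-culture were quantified by ELISA at 24 h post-dosing; both increases and decreases versus DMSO scored. Cytotoxicity monitored by SRB total protein in parallel cultures.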

[9] = read-out: E-selectin (Homo sapiens) (UniProt P16581); assay: BSK_SAg_Eselectin: BioMAP Diversity Plus: SAg Assay for Eselectin Biomarker Activity (AID 2283091); conditions: primary human HUVEC with PBMC; actives raise or lower the signal
Outline: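 Co-culture: HUVEC + PBMC. Dose compound; 24 h. ELISA for E-selectin. Bidirectional fit vs DMSO.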

[10] = read-out: Monokine induced gamma interferon (MIG), CXCL9 (gene 4283); assay: BSK_SAg_MIG: BioMAP Diversity Plus: SAg Assay for Monokine induced gamma interferon (MIG) Biomarker Activity (AID 2283092); conditions: primary human HUVEC with PBMC; actives raise or lower the signal
Outline: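 ELISA readout of MIG/CXCL9; primary human umbilical vein endothelial cells co-cultured with peripheral blood mononuclear cells; 24 h post-dose; gain/loss fit vs DMSO baseline.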

[11] = read-out: Interleukin-8 (IL8), CXCL8 (gene 3576); assay: BSK_SAg_IL8: BioMAP Diversity Plus: SAg Assay for Interleukin-8 (IL8) Biomarker Activity (AID 2283094); conditions: primary human HUVEC with PBMC; actives raise or lower the signal
Outline: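 Human umbilical vein endothelial cells co-cultured with peripheral blood mononuclear cells; IL-8 measured by ELISA 24 h after chemical dosing. Bidirectional concentration-response fitting used DMSO as negative control and activity baseline.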

[12] = BSK_SAg_Proliferation: Cell Proliferation Assessment in the BioMAP Diversity Plus: SAg Assay (AID 2283095); conditions: primary human HUVEC with PBMC;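 note: relative cell number as total protein by SRB absorbance in sub-confluent culture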
Outline: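 Human umbilical vein endothelial cells co-cultured with peripheral blood mononuclear cells; total protein measured by sulforhodamine B staining (0.1% SRB after 10% TCA fixation), absorbance at 560 nm, at 96 h. Bidirectional fit against DMSO baseline.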

[13] = BSK_SAg_SRB: Viability Assessment in the BioMAP Diversity Plus: SAg Assay (AID 2283096); conditions: primary human HUVEC with PBMC;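 note: cells read one day after compound addition; hits may be either gain or loss of signal compared with DMSO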
Outline: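 Total protein by sulforhodamine B staining, 24 h after dosing, in HUVEC–PBMC co-culture; DMSO-referenced bidirectional fitting.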

[14] = BSK_SAg_PBMCCytotoxicity: PBMC Cytotoxicity Assessment in the BioMAP Diversity Plus: SAg Assay (AID 2283093); conditions: primary human HUVEC with PBMC;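 note: PBMC viability measured as Alamar Blue reduction fluorescence at 546/580 nm; fitted both ways against DMSO so a hit may be loss or gain of signal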;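 for AC50: PBMC superantigen activated with SEB plus TSST-1 one hour after compound addition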
Outline: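 Compound added to 75,000 PBMC/well for 1 h; SEB and TSST-1 then added at 20 ng/mL final each; 90 h incubation; Alamar Blue 6 h; read 546/580 nm ex/em. Activity fitted bidirectionally relative to DMSO baseline.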

[15] = molecular target: human CYP1A1, CYP1A1 (gene 1543) (UniProt P04798); assay: NVS_ADME_hCYP1A1: NovaScreen (NVS) CYP450-related Enzyme Activity (ADME) Assay for human CYP1A1 (AID 2283100; active = hit-call score of the fitted dose curve at least 0.9, where 1 is the maximum)
human CYP1A1, CYP1A1 (gene 1543), sequence (P04798 whole entry, looked up): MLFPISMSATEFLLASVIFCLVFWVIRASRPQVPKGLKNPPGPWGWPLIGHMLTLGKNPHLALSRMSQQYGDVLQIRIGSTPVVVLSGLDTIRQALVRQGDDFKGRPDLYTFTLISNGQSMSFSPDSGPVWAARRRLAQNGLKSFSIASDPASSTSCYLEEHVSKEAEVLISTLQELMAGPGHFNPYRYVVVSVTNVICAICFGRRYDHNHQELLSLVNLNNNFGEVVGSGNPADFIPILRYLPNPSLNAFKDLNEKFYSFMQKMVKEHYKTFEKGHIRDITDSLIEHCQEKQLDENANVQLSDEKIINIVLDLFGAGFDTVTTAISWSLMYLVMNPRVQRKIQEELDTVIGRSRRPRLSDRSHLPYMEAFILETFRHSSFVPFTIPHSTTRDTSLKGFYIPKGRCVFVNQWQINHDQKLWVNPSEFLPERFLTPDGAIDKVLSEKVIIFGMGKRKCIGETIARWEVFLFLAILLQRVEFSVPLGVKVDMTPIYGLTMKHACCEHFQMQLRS
Outline: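 Recombinant hCYP1A1 + fluorogenic substrate, cell-free; 1 h; fluorescence read. Single-point 10 uM (duplicate) → concentration series, max 20 uM. Acetonitrile negative control.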

[16] = molecular target: human CYP2B6, CYP2B6 (gene 1555) (UniProt P20813); assay: NVS_ADME_hCYP2B6: NovaScreen (NVS) CYP450-related Enzyme Activity (ADME) Assay for human CYP2B6 (AID 2283101; active = hit-call score of the fitted dose curve at least 0.9, where 1 is the maximum)
human CYP2B6, CYP2B6 (gene 1555), sequence (P20813 whole entry, looked up): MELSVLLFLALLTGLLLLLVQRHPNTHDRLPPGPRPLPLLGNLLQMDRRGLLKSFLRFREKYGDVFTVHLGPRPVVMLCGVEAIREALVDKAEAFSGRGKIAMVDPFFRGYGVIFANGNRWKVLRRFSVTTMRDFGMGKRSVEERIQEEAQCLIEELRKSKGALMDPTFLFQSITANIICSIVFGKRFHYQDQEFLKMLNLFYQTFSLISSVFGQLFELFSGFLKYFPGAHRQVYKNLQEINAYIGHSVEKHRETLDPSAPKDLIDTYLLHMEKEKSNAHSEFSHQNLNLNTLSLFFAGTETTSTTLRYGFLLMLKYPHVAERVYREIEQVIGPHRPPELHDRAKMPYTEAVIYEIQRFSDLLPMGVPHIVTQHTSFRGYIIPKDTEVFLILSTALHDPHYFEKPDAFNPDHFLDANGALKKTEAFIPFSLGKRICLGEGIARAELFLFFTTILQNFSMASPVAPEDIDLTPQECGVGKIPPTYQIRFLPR
Outline: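 Fluorescence-based enzyme activity of recombinant human CYP2B6, measured 1 h post-dose against acetonitrile vehicle baseline. Screened at a single concentration of 10 uM in duplicate before concentration-response follow-up.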

[17] = molecular target: human CYP1A2, CYP1A2 (gene 1544) (UniProt P05177); assay: NVS_ADME_hCYP1A2: NovaScreen (NVS) CYP450-related Enzyme Activity (ADME) Assay for human CYP1A2 (AID 2283102; active = hit-call score of the fitted dose curve at least 0.9, where 1 is the maximum;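 note: fluorescence from turnover of a fluorogenic substrate by recombinant insect-cell CYP1A2; potency for inhibition since loss of fluorescence marks reduced CYP1A2 activity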)
human CYP1A2, CYP1A2 (gene 1544), sequence (P05177 whole entry, looked up): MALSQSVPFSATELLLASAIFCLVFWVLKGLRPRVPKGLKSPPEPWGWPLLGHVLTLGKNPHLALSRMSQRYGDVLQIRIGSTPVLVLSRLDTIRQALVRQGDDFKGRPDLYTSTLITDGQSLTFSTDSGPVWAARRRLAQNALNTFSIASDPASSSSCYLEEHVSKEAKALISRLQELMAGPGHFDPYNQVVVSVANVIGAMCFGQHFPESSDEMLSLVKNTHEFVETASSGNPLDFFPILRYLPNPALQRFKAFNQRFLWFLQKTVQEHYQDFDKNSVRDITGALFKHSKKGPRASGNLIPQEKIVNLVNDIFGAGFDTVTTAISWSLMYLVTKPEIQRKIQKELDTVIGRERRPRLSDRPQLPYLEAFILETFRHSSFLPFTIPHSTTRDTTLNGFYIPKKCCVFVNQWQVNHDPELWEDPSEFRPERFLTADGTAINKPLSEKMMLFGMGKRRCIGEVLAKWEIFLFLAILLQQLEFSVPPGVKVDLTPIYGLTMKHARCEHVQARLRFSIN
Outline: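 rec. hCYP1A2 (insect cells), cell-free; fluorogenic substrate; 0.5 h; FI read. Baseline = acetonitrile; signal loss = inhibition. 10 uM duplicate primary → conc. series for actives.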

[18] = molecular target: human CYP2D6, CYP2D6 (gene 1565) (UniProt P10635); assay: NVS_ADME_hCYP2D6: NovaScreen (NVS) CYP450-related Enzyme Activity (ADME) Assay for human CYP2D6 (AID 2283107; active = hit-call score of the fitted dose curve at least 0.9, where 1 is the maximum)
human CYP2D6, CYP2D6 (gene 1565), sequence (P10635 whole entry, looked up): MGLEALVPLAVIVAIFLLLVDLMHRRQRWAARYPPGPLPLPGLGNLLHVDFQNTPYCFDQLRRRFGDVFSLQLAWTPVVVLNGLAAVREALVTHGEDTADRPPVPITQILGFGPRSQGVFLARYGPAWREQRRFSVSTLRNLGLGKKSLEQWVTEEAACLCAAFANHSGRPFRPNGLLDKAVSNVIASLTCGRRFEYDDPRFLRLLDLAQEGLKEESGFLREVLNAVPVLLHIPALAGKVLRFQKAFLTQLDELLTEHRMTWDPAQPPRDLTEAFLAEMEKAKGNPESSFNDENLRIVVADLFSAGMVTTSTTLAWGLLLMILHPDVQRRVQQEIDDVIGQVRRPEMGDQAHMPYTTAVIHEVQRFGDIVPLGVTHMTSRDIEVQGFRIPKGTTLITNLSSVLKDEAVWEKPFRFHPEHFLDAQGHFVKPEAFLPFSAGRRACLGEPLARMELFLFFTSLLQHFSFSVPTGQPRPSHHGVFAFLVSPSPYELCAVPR
Outline: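 Insect-cell recombinant enzyme + fluorogenic substrate, cell-free; 1 h incubation; fluorescence intensity readout. Acetonitrile = neg. ctrl/baseline. Single-point 10 uM, duplicate; follow-up concentration series.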

[19] = molecular target: human CYP2A6, CYP2A6 (gene 1548) (UniProt P11509); assay: NVS_ADME_hCYP2A6: NovaScreen (NVS) CYP450-related Enzyme Activity (ADME) Assay for human CYP2A6 (AID 2283099; active = hit-call score of the fitted dose curve at least 0.9, where 1 is the maximum)
human CYP2A6, CYP2A6 (gene 1548), sequence (P11509 whole entry, looked up): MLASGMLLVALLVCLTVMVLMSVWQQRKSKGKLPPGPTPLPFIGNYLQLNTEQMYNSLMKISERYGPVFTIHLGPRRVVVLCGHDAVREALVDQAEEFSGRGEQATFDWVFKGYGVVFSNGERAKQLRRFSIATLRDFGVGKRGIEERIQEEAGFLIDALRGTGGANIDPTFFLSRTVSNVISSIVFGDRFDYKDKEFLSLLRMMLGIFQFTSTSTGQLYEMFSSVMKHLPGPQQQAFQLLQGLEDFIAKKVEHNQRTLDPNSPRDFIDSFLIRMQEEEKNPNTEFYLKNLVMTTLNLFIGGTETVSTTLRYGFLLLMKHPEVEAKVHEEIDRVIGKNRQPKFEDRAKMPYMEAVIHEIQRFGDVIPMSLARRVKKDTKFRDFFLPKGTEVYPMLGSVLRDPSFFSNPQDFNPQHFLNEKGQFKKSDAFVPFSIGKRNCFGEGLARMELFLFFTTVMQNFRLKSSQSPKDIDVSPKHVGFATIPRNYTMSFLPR
Outline: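 Fluorescent substrate turnover by recombinant CYP2A6 (insect cell source), 0.5 h read. Screen: 10 uM, duplicate; threshold hits (e.g. 30% inhibition) → singleton concentration-response, top 20 uM. Positive and negative controls on every plate.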

Measured: AC50

E-selectin (Homo sapiens), sequence (P16581 whole entry, looked up): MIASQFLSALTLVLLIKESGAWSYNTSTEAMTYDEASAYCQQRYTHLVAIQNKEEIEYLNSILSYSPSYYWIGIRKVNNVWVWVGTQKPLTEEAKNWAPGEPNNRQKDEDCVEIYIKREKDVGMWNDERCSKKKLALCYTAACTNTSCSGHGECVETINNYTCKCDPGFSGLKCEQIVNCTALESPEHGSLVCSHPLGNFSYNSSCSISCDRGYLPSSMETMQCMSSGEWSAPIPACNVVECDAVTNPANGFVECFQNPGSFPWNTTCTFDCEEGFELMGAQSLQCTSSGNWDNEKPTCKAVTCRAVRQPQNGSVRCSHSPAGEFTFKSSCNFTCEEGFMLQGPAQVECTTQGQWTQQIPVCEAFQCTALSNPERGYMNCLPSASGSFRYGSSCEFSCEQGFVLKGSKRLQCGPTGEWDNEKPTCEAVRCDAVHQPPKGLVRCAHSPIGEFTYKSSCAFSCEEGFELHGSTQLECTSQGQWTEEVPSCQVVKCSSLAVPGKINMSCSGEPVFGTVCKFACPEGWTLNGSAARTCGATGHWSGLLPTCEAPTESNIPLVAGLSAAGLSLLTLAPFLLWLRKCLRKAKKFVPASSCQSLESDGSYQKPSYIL
Tumor necrosis factor (Homo sapiens), sequence (P01375 whole entry, looked up): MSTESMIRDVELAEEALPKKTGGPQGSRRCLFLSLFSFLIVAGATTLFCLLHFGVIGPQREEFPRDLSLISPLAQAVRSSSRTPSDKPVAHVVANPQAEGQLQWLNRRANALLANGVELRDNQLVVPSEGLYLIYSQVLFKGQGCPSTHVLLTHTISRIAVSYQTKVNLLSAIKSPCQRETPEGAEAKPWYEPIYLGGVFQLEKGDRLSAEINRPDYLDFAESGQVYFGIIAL

NC(=O)N1C(=O)C(C(=O)c2cc(Cl)cs2)c2cc(F)c(Cl)cc21 (stereo unspecified)
active: [2] 11.1 µM | [5] 24.9 µM | [6] 16.4 µM | [7] 20 µM | [8] 5.4 µM | [9] 8.61 µM | [12] 12.4 µM | [13] 20 µM
inactive: [1] | [3] | [4] | [10] | [11]

CCCCCCCCCCCCN1CCCC1=O
inactive: [2] | [3]
active: [1] 32.6 µM | [4] 34.1 µM | [5] 31.3 µM | [6] 30.9 µM | [7] 29.9 µM | [8] 29.6 µM | [9] 30.3 µM | [10] 36.8 µM | [14] 33 µM | [11] 20 µM | [12] 36.3 µM | [13] 30.9 µM

N#C[C@@H]1CC(F)(F)CN1C(=O)CNC1CC2CCC(C1)N2c1ncccn1 (stereo partly specified)
inactive: [2] | [3] | [4] | [9] | [10]
active: [1] 2.33 µM | [5] 4.4 µM | [6] 4.8 µM | [7] 4.59 µM | [8] 6.57 µM | [14] 8.08 µM | [11] 7.82 µM | [12] 9.88 µM | [13] 5.45 µM

Nc1cccc2c(N)cccc12
active: [14] 13.7 µM | [12] 17.5 µM | [16] 7.14 µM | [17] 3.06 µM | [18] 3.62 µM
not listed: [19]
inactive: all other assays above

CCN(CC)CCNc1ccc(CNC=O)c2sc3ccc(OC)cc3c(=O)c12
inactive: [19]
active: [1] 20 µM | [2] 25.5 µM | [3] 17.8 µM | [4] 14.4 µM | [5] 26.7 µM | [6] 27 µM | [7] 24.9 µM | [8] 20 µM | [9] 20 µM | [10] 36.4 µM | [14] 12.9 µM | [11] 20 µM | [12] 7.57 µM | [13] 17.8 µM | [15] 6.62 µM | [17] 7.1 µM

CCCCCCCC(=O)O
not listed: [15] | [16] | [17] | [18] | [19]
inactive: all other assays above

CC[C@H](C)[C@@H](C(=O)O)n1sc2ccccc2c1=O
active: [3] 20 µM | [4] 26.5 µM
not listed: [15] | [16] | [17] | [18] | [19]
inactive: all other assays above

OCCC(F)(F)C(F)(F)C(F)(F)C(F)(F)C(F)(F)C(F)(F)C(F)(F)C(F)(F)F
inactive: [1] | [2] | [3] | [5] | [6] | [7] | [8] | [9] | [10] | [11] | [13]
active: [1] 43.2 µM and 5.95 µM | [2] 45.6 µM | [3] 47.6 µM | [4] 24.3 µM and 33.3 µM and 18.8 µM | [5] 29.1 µM and 27.8 µM | [6] 29.1 µM and 23.8 µM | [7] 26 µM and 38.3 µM | [8] 43 µM and 23.1 µM | [9] 39.2 µM and 31.9 µM | [10] 46.3 µM and 43.8 µM | [14] 23.4 µM and 10 µM and 10.8 µM | [11] 41.5 µM and 24.6 µM | [12] 20 µM and 14.1 µM and 10.9 µM | [13] 17.2 µM and 21.1 µM

CN1CCN(c2ccccc2/C=C2\SCCN(c3ccc(Cl)c(Cl)c3)C2=O)CC1
inactive: [1] | [2] | [9] | [10]
active: [3] 20 µM | [4] 13 µM | [5] 24.1 µM | [6] 20 µM | [7] 20 µM | [8] 23 µM | [14] 14.4 µM | [11] 20 µM | [12] 6.38 µM | [13] 5.22 µM

CC(C)(C)c1ccc(O)c(C(C)(C)C)c1
active: [1] 13.4 µM | [2] 20 µM | [3] 13.2 µM | [4] 19.4 µM | [5] 14.5 µM | [6] 20 µM | [7] 24.8 µM | [8] 23.6 µM | [9] 11.9 µM | [10] 28.7 µM | [14] 12.9 µM | [11] 20 µM | [12] 10.8 µM | [13] 16.6 µM

O=C(O)Cc1cc(I)c(Oc2cc(I)c(O)c(I)c2)c(I)c1
inactive: [1] | [2] | [14] | [13]
active: [3] 17.4 µM | [4] 13.4 µM | [5] 21.3 µM | [6] 18.5 µM | [7] 15.3 µM | [8] 18.9 µM | [9] 16.2 µM | [10] 23.6 µM | [11] 13.4 µM | [12] 19.6 µM

COc1ccc([N+](=O)[O-])cc1N
active: [19] 5.77 µM
not listed: [15] | [17] | [18]
inactive: all other assays above

COCC(C)O (stereo unspecified)
not listed: [15] | [16] | [17] | [18] | [19]
inactive: all other assays above
